Results on 40 molecules are retold here after PubChem BioAssay (Tox21).

A number with no mark means an inactive call. Where a call stands in place of a potency, no number is given. Calls of active or inactive are those of the source. The call rests on the fitted dose curve; in most records, active means well fitted curve in the direction sought with a large enough effect in the repeat runs; inconclusive means weak or mixed curves; inactive means flat fitted curve, though single readings scatter.

The nature of this assay: qHTS assay to test for compound auto fluorescence at 460 nm (blue) in HEK293 cells (AID 720678). To be noted: blue autofluorescence 405/460 nm; series mostly up to 91.3 µM. An excerpt:
National Center for Advancing Translational Sciences [NCATS]
NIH Chemical Genomics Center [NCGC]
U.S. Environmental Protection Agency [EPA]
National Institutes of Environmental Health Sciences [NIEHS]
National Toxicology Program [NTP]
U.S. Food and Drug Administration [FDA]
Compound auto fluorescence often interferes with screening of the compound library against various biological targets and signaling pathways. Some of these compounds may have fluorophoric properties. Such properties may interfere with the assay outputs resulting in false positives and/or negatives. To decrease such complications and ensure the compound activities are relevant in terms of biological response, the Tox21 10K compound library was screened for auto fluorescence.
From the fluorophores used as reporter signals in our screening assays, the auto fluorescence equivalencies of compounds against three fluorophores have been evaluated: Triamterene, Fluorescein and Rose Bengal sodium for blue, green and red fluorescence, respectively. The fluorescence intensities were measured using Excitation/Emission wavelengths at 405/460nm, 485/535nm and 540/590nm for blue, green and red labels, respectively. This assay includes the blue fluorescence data.
Tox21 Assay Protocol Summary:
2,000 HEK293 cells in 5 uL of culture medium containing 10% dialyzed FBS per well were dispensed into black wall/clear bottom 1536-well plates using a Multidrop Combi Dispenser (Thermo Scientific). The assay plates were incubated for 4-5 hr at 37C to allow cell attachment to the well bottom, followed by the transfer of 23 nL compound or DMSO vehicle by a pintool work station (Kalypsys, San Diego, CA). After the assay plates were incubated overnight at 37C and 5% CO2, fluorescence intensities in the assay plates were measured by an Envision (PerkinElmer, Shelton, CT) plate reader using three labels for measuring blue, green and red fluorescence at […] 460, 535 and 590nm respectively.
(In general: In qHTS, concentration-response curves come from the screen itself.)
On to `CC(C)(C)CC(C)(C)c1ccc(OCCO)cc1`, for which the Potency entry was “inactive”.

Take `c1cnc2c(n1)CCCC2`: the Potency result was “inactive”.

Turning to `O=[N+]([O-])c1cccc(S(=O)(=O)NCCNS(=O)(=O)c2cccc([N+](=O)[O-])c2)c1`, the Potency result is “inactive”.

Take `Nc1ccc(S(=O)(=O)O)cc1`: the Potency entry is “inactive”.

For the molecule `CCOC(=O)/C=C/C(=O)O`, the Potency entry was “inactive”.

Turning to `O=C(N[C@@H](c1ccccc1)[C@@H]1CCCCN1)c1cccc(C(F)(F)F)c1Cl`, the Potency entry is “inactive”.

Take `CSc1ccc(Oc2ccc(S(N)(=O)=O)cc2CN(C)C)cc1C`: the Potency entry was “inactive”.

Consider `CC(CCO)CCc1ccccc1` (stereo not given), for which the Potency result was “inactive”.

`CC1=C(/C=C/C(C)=C\C=C\C(C)=C\C(=O)O)C(C)(C)CCC1`: the Potency entry was “inactive”.

Turning to `Fc1ccccc1[C@@H](F)COC1CCC(Nc2ncnc3[nH]ncc23)CC1` (stereo not given in full), the Potency result was “inactive”.

Turning to `CCCCC(=O)O[C@]1(C(=O)CO)[C@@H](C)C[C@H]2[C@@H]3CCC4=CC(=O)C=C[C@]4(C)[C@@]3(F)[C@@H](O)C[C@@]21C`, the Potency entry is “inactive”.

`CCN(CC)CCNC(=O)c1ccc(NC(C)=O)cc1`: the Potency entry is “inactive”.

Take `CCN(Cc1cccc(S(=O)(=O)O)c1)c1ccc(C(=C2C=CC(=[N+](CC)Cc3cccc(S(=O)(=O)[O-])c3)C=C2)c2ccccc2)cc1`: the Potency entry was “inactive”.

In the case of `CC1C2CC(CC2C2CCCC(O)C2)C1(C)C` (stereo not given), the Potency result is “inactive”.

Take `CCCCCCCCCCCCCCC[C@H](O)[C@@H](N)CO`: the Potency entry was “inactive”.

`CNC(=S)NC`: the Potency entry was “inactive”.

For the molecule `Nc1ccc(C(=O)OCCCOC(=O)c2ccc(N)cc2)cc1`, the Potency entry was “inactive”.

As to `Oc1ccc(Nc2ccccc2)cc1`, the Potency result is “inactive”.

On to `CCCc1c(OCCCOc2ccc(OCC(=O)O)cc2)ccc(C(C)=O)c1O`, for which the Potency entry was “inactive”.

For the molecule `O=C(O)Cc1ccc(-c2ccccc2)cc1`, the fluorescence, % of triamterene was -0.322% [at 18.6 µM].

For `O=C(CCCCCCC(=O)Nc1ccccc1)NO`, the Potency result was “inactive”.

In the case of `CC1CN(c2cc3c(cc2F)c(=O)c(C(=O)O)cn3-c2ccc(F)cc2F)CCN1` (stereo not given), the Potency entry was “inactive”.

As to `CC1=C(C=O)C(C)(C)CCC1`, the Potency result is “inactive”.

Consider `CCC(C)(O)CCC=C(C)C` (stereo not given), for which the Potency entry was “inactive”.

Take `C[Si](NC1CCCCC1)(NC1CCCCC1)NC1CCCCC1`: the Potency entry was “inactive”.

On to `CCOC(=O)[C@@H](C)Oc1ccc(Oc2nc3ccc(Cl)cc3o2)cc1`, for which the Potency result is “inactive”.

For the molecule `CCCOCCOCCO`, the Potency entry is “inactive”.

On to `CCCCC1C(=O)N(c2ccccc2)N(c2ccc(O)cc2)C1=O` (stereo not given), for which the fluorescence, % of triamterene is -0.133% [at 18.6 µM].

Regarding `O=C(CS)OCCOC(=O)CS`, the Potency result is “inactive”.

On to `CC(C)=CC=O`, for which the Potency entry is “inactive”.

For `COc1cc2c(cc1OC)-c1cc(=Nc3c(C)cc(C)cc3C)n(C)c(=O)n1CC2`, the Potency entry is “inactive”.

Consider `CC(C)(C)C(=O)O`, for which the Potency result is “inactive”.

For the molecule `CCCCN(CCCC)CCCOC(=O)c1ccc(N)cc1`, the fluorescence, % of triamterene was -0.0222% [at 18.6 µM].

As for `CO[Si](C)(OC)OC`, the Potency entry is “inactive”.

`C=CC(C)(C)CC(=O)OC`: the Potency entry was “inactive”.

Take `COc1ccc(C(=O)c2cccc(O)c2)c(OC)c1`: the Potency entry is “inactive”.

For `O=C(Nc1ccccc1)Nc1ccccc1`, the Potency entry was “inactive”.

For `C[Si]1(C)O[Si](C)(C)O[Si](C)(C)O1`, the Potency entry was “inactive”.

For the molecule `Cc1oc(C)c(C(=O)Nc2ccccc2)c1C`, the Potency result is “inactive”.

For the molecule `CC(=N\O)/C(C)=N/O`, the Potency entry was “inactive”.
